Among all 360,000 compounds or so, about 25,000 (6.9%) were called active. Entries that show only a call come without a potency. Not shown: some 9% with an inconclusive outcome. The sample holds actives, similar compounds and a random draw of the others, so the mix is not that of the screen. Calls follow the shape of the dose curve; as a rule, active = well fitted inhibition curve with a large enough effect; inconclusive = small, poorly fitted or top-dose-only effect; inactive = flat fitted curve, though single readings scatter.
Potency is read from the fitted curve at half-maximal effect.

In this experiment the target is Luciferin 4-monooxygenase (Photinus pyralis) (UniProt P08659). In words: qHTS profiling assay for firefly luciferase inhibitor/activator using purifed enzyme and Km concentrations of substrates (counterscreen for miR-21 project). Also: nearly all actives have a fitted effect of over 55% in size. The conditions noted are these: purified FLuc, luminescence inhibition; series mostly up to 57.5 µM. In a few lines: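 Purified P. pyralis luciferase, 10 nM final, with Km-level 10 uM D-luciferin and 10 uM ATP in 50 mM Tris acetate pH 7.5, 10 mM Mg acetate, 0.01% Tween-20, 0.05% BSA; 6-point qHTS titration about 60 µM downward; luminescence read.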
Sequence of Luciferin 4-monooxygenase (Photinus pyralis) (P08659 whole entry, looked up): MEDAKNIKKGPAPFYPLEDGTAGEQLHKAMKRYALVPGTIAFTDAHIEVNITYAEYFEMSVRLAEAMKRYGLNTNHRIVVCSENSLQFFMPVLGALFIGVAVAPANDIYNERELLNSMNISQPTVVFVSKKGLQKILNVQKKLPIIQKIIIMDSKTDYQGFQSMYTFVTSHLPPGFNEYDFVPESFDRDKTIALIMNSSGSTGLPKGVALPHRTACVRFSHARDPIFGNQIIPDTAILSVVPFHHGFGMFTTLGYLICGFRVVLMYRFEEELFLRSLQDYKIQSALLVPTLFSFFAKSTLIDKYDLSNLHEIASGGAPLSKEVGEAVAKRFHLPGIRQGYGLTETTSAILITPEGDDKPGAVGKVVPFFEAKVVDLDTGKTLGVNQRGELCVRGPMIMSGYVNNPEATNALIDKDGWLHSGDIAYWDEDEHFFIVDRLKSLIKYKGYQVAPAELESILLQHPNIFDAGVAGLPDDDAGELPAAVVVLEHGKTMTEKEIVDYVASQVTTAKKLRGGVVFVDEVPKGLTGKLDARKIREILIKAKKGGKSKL
(qHTS replaces the single test concentration by a dilution series.)
For the molecule `Cc1cc(C)nc(N/N=C/c2ccncc2)n1`, the Potency entry is “inactive”.
The result for `CCN(CC(=O)Nc1ccc(OC)cc1)C(=O)c1ccc(=O)n(Cc2ccccc2)n1` reads “inactive”; that for `O=C(c1ccc(Cl)c(Cl)c1)N1CCCC1`, “inactive”; that for `O=C(/C=C/c1ccccc1)N1CCN(Cc2cc(=O)n3nc(-c4ccccc4F)sc3n2)CC1`, “inactive”.
Under `CCCCCc1ccc(-c2cn(Cc3ccc4ccccc4c3)nn2)cc1` stands “inactive”; under `O=C(O)c1ccc(N/N=C/c2cn(-c3ccccc3)nc2-c2cccs2)cc1`, 0.107 µM (active).
For the molecule `CN1CCN(c2ccc(NC(=O)c3cc(Cl)c4c(c3)OCCO4)cc2)CC1`, the Potency is 10.7 µM (active).
With `Cc1cccc(C(=O)NCCc2nc3ccccc3n2Cc2ccccc2Cl)c1`, the Potency result is “inactive”.
Under `Nc1ccc(N=Nc2ccccc2Cl)c(N)n1` stands 6.01 µM (active); under `CC(C)Cc1nnc(NC(=O)CCNC(=O)c2ccccc2Cl)s1`, “inactive”; under `Cc1ccc(-c2nnc(SCC(=O)N/N=C/c3cccs3)n2-c2ccc(C)cc2)cc1`, “inactive”.
Regarding `Cc1ccc2ncc(C(=O)Nc3ccc(OC(F)(F)F)cc3)c(=O)n2c1`, the Potency result was “inactive”.
The result for `CC(OC(=O)c1ccccc1N1C(=O)C2C3CCC(C3)C2C1=O)C(=O)c1ccccc1` (stereo not drawn) reads “inactive”.
As for `CCOc1ccc(/C=N/NC(=O)CSc2ccccn2)cc1O`, the Potency result is “inactive”.
Regarding `Cc1nc2nc(SCC(=O)N(Cc3ccccc3)C(C)C)nn2c(C)c1Cc1ccccc1Cl`, the Potency entry was “inactive”.
Take `Cc1cc(-c2csc(N)n2)c(C)n1-c1ccccc1`: the Potency is 19 µM (active).
Under `Cc1ncc(CC(=O)n2cc(C(=O)c3cc(Cl)ccc3O)cn2)s1` stands “inactive”.
The result for `Cc1ccc(NC(=S)N2CCN(c3ncccn3)CC2)cc1C` reads “inactive”.
For `COc1ccc(-c2csc(NC3OC(=O)c4ccccc43)n2)cc1` (stereo not drawn), the Potency is 6.75 µM (active).
Consider `CCN(Cc1ccccc1)S(=O)(=O)c1ccc2c(c1)CCCN2C(C)=O`, for which the Potency entry was “inactive”.
On to `CN(CC(=O)Nc1c(Cl)cccc1Cl)C(=O)CC1OC(=O)c2ccccc21` (stereo not drawn), for which the Potency result was “inactive”.
The result for `COc1ccc(NC(=O)CSc2nnc(-c3nnn(-c4ccc(F)cc4)c3C)o2)cc1` reads “inactive”; that for `COc1ccc(C)cc1N(CC(=O)N1CCC(C)CC1)S(=O)(=O)c1ccc(C)cc1`, “inactive”.
As for `COc1ccc(Br)cc1C(=O)Nc1cccc(C)c1C`, the Potency entry is “inactive”.
Turning to `CN(C)c1nc(=Nc2cccc(Cl)c2)ss1`, the Potency was 3.38 µM (active).
Under `COc1ccc(OCc2cccc(C(=O)N3CCCC3)c2)cc1` stands 8.49 µM (active); under `O=S(=O)(NCCc1csc(-c2ccccc2)n1)c1cccnc1`, “inactive”; under `CN(C(=O)c1ccccn1)c1nnc(-c2ccccn2)s1`, 3.38 µM (active).
For `CCN1C(=O)/C(=C2/Sc3ccccc3N2CCCS(=O)(=O)O)SC1=S`, the Potency entry is “inactive”.
For the molecule `O=C(NCCN1CCCC(O)C1)c1cc(COc2c(F)cccc2F)on1` (stereo not drawn), the Potency entry was “inactive”.
The result for `CC(=O)Nc1cccc(NC(=O)CSc2nccn2Cc2ccc3c(c2)OCO3)c1` reads “inactive”; that for `Cc1ccc(S(=O)(=O)c2nnn3c2nc(N2CCN(c4ccccc4F)CC2)c2cc(Cl)ccc23)cc1C`, “inactive”; that for `O=C(/C=C/c1ccc(Cl)cc1Cl)NCc1ccco1`, 7.57 µM (active).
Take `COc1ccc(N2C(=O)CS(=O)(=O)C23C(=O)N(Cc2ccc(C)cc2)c2ccccc23)cc1Cl` (stereo not drawn): the Potency entry was “inactive”.
The result for `CCN(CC(=O)Nc1ccc(NC(C)=O)cc1)C(=O)CSC(=S)N1CCCC1` reads “inactive”; that for `O=C1N=C(N2CCOCC2)CS1`, “inactive”; that for `COc1ccc(NC(=O)C(c2ccccc2)N2Cc3ccccc3C2=O)cc1` (stereo not drawn), “inactive”.
The result for `Nc1nc(SCCOc2ccccc2)n[nH]1` reads “inactive”.
The result for `CCN(CC)c1ccc(C(=O)N/N=C/c2ccc(N3CCOCC3)cc2)cc1` reads “inactive”; that for `Cc1ccc(S(=O)(=O)c2cn(Cc3ccccc3)c3cc(N4CCCC4)c(F)cc3c2=O)c(C)c1`, “inactive”.
With `Oc1ccc(-c2nc3ccc(Cl)cn3c2Nc2ccc3c(c2)OCO3)cc1`, the Potency result was “inactive”.
The result for `O=C(COc1ccccc1Cl)Nc1ccccc1C(=O)NC1CC1` reads “inactive”.
Under `O=C(CN1CCN(C2CCS(=O)(=O)C2)CC1)N1N=C(c2ccc(Cl)cc2)CC1c1ccco1` (stereo not drawn) stands “inactive”; under `Cc1ccc(C)c(C(=O)COC(=O)Cn2[nH]c(=O)c3ccccc3c2=O)c1`, “inactive”.
The result for `COc1ccc(-c2nn3c(=O)cc(CN4CCN(C(=O)c5ccc(OC)c(OC)c5)CC4)nc3s2)cc1` reads “inactive”; that for `Cc1ccc(F)cc1S(=O)(=O)N1CCC(c2nc3ccccc3s2)CC1`, “inactive”; that for `CCc1ccccc1NC(=O)c1cc(-c2ccc3c(c2)OCO3)on1`, “inactive”.
Consider `Cc1cccc(CNC(=O)c2cnc3sc(N4CCCCC4)nn3c2=O)c1`, for which the Potency result was “inactive”.
The result for `COc1ccc(NC(=O)C2COc3ccccc3O2)cc1` (stereo not drawn) reads 16.9 µM (active); that for `N#Cc1cccc(NC(=O)C2CCCN(C(=O)c3ccc(Cl)cc3)C2)c1` (stereo not drawn), “inactive”; that for `N#CC(C#N)=CN=c1ccn(Cc2ccc(Cl)cc2Cl)cc1`, “inactive”.
The result for `CCn1cc(C(=O)NCc2ccc(OC)cc2OC)c(=O)c2ccc(C)nc21` reads “inactive”; that for `COC(=O)c1c(NC(=O)C(=O)N2CCCCC2)sc2c1CC(C)(C)OC2`, “inactive”.
Under `CCn1c(=O)c2cc(C(=O)NCCc3ccc(Cl)cc3)sc2c2ccccc21` stands “inactive”.
With `COc1ccccc1-c1cc2nc(C)c(CCC(=O)O)c(C)n2n1`, the Potency was 15.1 µM (active).
As for `O=C(O)c1cccc(NC(=S)N/N=C/c2c[nH]c3ccccc23)c1`, the Potency was 0.757 µM (active).
The result for `CCOc1ccc(C(=O)Nc2c3c(nn2-c2ccccc2)CS(=O)(=O)C3)cc1` reads “inactive”.
The result for `COc1ccc(-c2onc(C)c2C)cc1S(=O)(=O)NCCc1ccccc1` reads “inactive”; that for `CCOC(=O)C1CCCN(C(=O)c2ccc(-n3ccc4ccccc43)s2)C1` (stereo not drawn), “inactive”.
For the molecule `Cc1ccc(C(=O)Cc2nnc(C)s2)cc1`, the Potency is 9.53 µM (active).
Regarding `Fc1ccc(-c2nc(Nc3cccc(Cl)c3)nc3c2COc2ccccc2-3)cc1`, the Potency result was “inactive”.
Consider `Cc1occc1-c1nnc(SCC(=O)NC2(C#N)CCCC2)n1C`, for which the Potency result was “inactive”.
The result for `CCOC(=O)c1ccc(NC(=O)C2CC(=O)NC(=Nc3ccc(C)c(C)c3)S2)cc1` (stereo not drawn) reads “inactive”.
The result for `CCC(=O)N1CCc2cc(S(=O)(=O)NC(CC(C)C)C(=O)NCCc3cccc(C)c3)ccc21` (stereo not drawn) reads “inactive”; that for `Cc1cccc(C(=O)Nc2nnc(S(=O)(=O)N3CCCCCC3)s2)c1`, 26.9 µM (active).
Under `COc1cccc(C(=O)NCCSc2ccc(Br)cc2)c1` stands “inactive”; under `Cc1ccc(-n2c(SCC(=O)N3c4ccccc4Sc4ccccc43)nnc2-c2ccncc2)cc1`, “inactive”.
`Cc1ccccc1CSc1nnc(CCCCCNC(=O)OC(C)(C)C)o1`: the Potency result is “inactive”.
Under `CN(CC(=O)Nc1ccccc1F)S(=O)(=O)c1ccc2c(c1)c(=O)n(C)c(=O)n2C` stands “inactive”; under `CCc1nnc(NC(=O)c2cc(S(=O)(=O)N3CCCCC3)ccc2C)s1`, “inactive”; under `O=C1CC(c2ccccc2)=NN1c1ccc([N+](=O)[O-])cc1`, 13.5 µM (active).
The result for `Cn1nnnc1SCCCNCc1ccc(Cl)cc1` reads “inactive”.
The result for `CC(C)CC(=O)NCC(c1ccc2c(c1)OCO2)N1CCN(c2ccc(F)cc2)CC1` (stereo not drawn) reads “inactive”.
For the molecule `O=C(c1cccc(Cl)c1)N1CCN(CCc2ccncc2)CC1`, the Potency result is “inactive”.
Under `O=C(CSc1nnc2ccccn12)c1ccccc1` stands 23.9 µM (active).
Under `CCc1ccc(CNC(=O)c2cc3c(=O)n(CC)c4ccccc4c3s2)cc1` stands “inactive”.
The result for `CCOC(=O)C1CCN(c2ccc(C(=O)O)cc2[N+](=O)[O-])CC1` reads “inactive”.
Turning to `COc1cccc(-c2cc(C(=O)N3CCN(c4ccccc4OC)CC3)no2)c1`, the Potency entry is “inactive”.
Under `CN(Cc1ccccc1)S(=O)(=O)c1ccc(F)c(C(=O)Nc2cccc(Cl)c2Cl)c1` stands “inactive”; under `CCc1ccc(NC(=O)COC(=O)c2cccs2)cc1`, 6.75 µM (active).
With `COc1ccccc1CNC(=O)CCCn1c(=O)c2ccccc2n(CC(=O)Nc2ccc(C)cc2Cl)c1=O`, the Potency result is “inactive”.
The result for `Oc1ccc(/C=N/NC2=NCCCCC2)c(O)c1` reads 13.5 µM (active); that for `Clc1ccc(Nc2nc(-c3cccs3)cs2)nc1`, 1.51 µM (active).
Under `CCCNC(=O)c1ccc2c(c1)ncn2-c1ccc(C)cc1C` stands “inactive”; under `O=c1c2ccccc2ccc2ccc(P(=O)(O)O)cc12`, “inactive”; under `O=S(=O)(Cc1nnnn1-c1ccc(Br)cc1)c1ccc(F)cc1`, “inactive”.
Regarding `C=CCN(CC=C)S(=O)(=O)c1ccc(C(=O)Nc2sc3c(c2C(N)=O)CCCCC3)cc1`, the Potency result was “inactive”.
The result for `Cc1c(NC(=O)C(C)(C)C)cccc1-c1nc2ccccc2s1` reads 4.78 µM (active).
The result for `CCOc1ccc(N(CC)C(=O)c2noc3c2COc2ccc(C)cc2-3)cc1` reads “inactive”; that for `O=C(CNc1ccccc1N1CCCC1=O)Nc1cc(Cl)ccc1-n1cncn1`, “inactive”; that for `Cc1cc(C(=O)CCl)c(C)n1CC1COc2ccccc2O1` (stereo not drawn), “inactive”.
Under `O=C(CSc1ncnc2sccc12)N1CCN(C(=O)c2cccs2)CC1` stands “inactive”; under `Cc1cccc(N(C(=O)c2ccc(CN3CCOCC3)o2)C(C(=O)NC2CCCCC2)c2ccc(F)cc2)c1` (stereo not drawn), “inactive”.
`O=C(CSc1nc2ccccc2c(=O)n1CCCO)NC1CC1`: the Potency entry was “inactive”.
The result for `COc1ccccc1C(=O)Nc1ccc(C)c(S(=O)(=O)N2CCCCC2)c1` reads “inactive”.
Under `Cc1cccc(Cc2c(C)nc3nc(SCc4ccccc4Cl)nn3c2C)c1` stands “inactive”; under `O=C(CSc1nnc(Nc2ccccc2)s1)Nc1cccnc1Cl`, 16.9 µM (active); under `COc1ccc(-c2nc(S(=O)(=O)c3ccccc3)c(N3CCCCC3)o2)cc1`, “inactive”.
The result for `O=C(c1ccc2ccccc2n1)N1CCN(c2ccccc2Cl)CC1` reads 16.9 µM (active).
As to `NC(=O)c1c(Nc2nc3c(F)cccc3s2)sc2c1CCCC2`, the Potency result was “inactive”.
Consider `O=c1cc2nc(-c3ccccc3)nc(SCCOc3ccc(Cl)cc3)n2[nH]1`, for which the Potency entry was “inactive”.
The result for `Cc1cc(/C=C2/SC(=O)N(CC(=O)OC(C)C)C2=O)c(C)n1C` reads 15.1 µM (active); that for `O=C(Nc1c2c(nc3ccccc13)CCCC2)c1ccccc1Br`, “inactive”.

(Values after PubChem BioAssay AID588342 (National Center for Advancing Translational Sciences (NCATS), 2011).)
